Among all 360,000 compounds or so, about 2,600 (0.72%) were called active. A call without a number means that no potency is given here. About 5% were inconclusive and are not listed. The sample holds actives, similar compounds and a random draw of the others, so the mix is not that of the screen. The call rests on the fitted dose curve; in most records, active means well fitted inhibition curve with a large enough effect; inconclusive means small, poorly fitted or top-dose-only effect; inactive means no such curve, though single readings can be large or run the other way.
Assay: Primary qHTS for Inhibitors of ATXN expression; further: nearly all actives have a fitted effect of over 55% in size
Details: HEK-293 ATXN2-luciferase reporter, luminescence, 24 h; series mostly up to 57 µM
From the text: University of Utah School of Medicine, Salt Lake City, Utah
Spinocerebellar ataxia type 2 (SCA2) is a multisystem neurodegenerative disease caused by a dominantly acting mutation leading to expansion of a polyQ domain in the ataxin-2 protein (ATXN2). SCA2 patients develop progressive ataxia and later lose function in other neuronal systems. Prominent parkinsonian signs develop in some patients. Like many neurodegenerative disorders, no symptomatic or disease-modifying treatments are known.
The primary objective of the proposed research is to identify compounds inhibiting ATXN2 expression and to test them for efficacy in SCA2 mouse models. We have developed a cell-based assay paired with an in vivo mouse model using identical luciferase expression constructs. This approach takes advantage of an ATXN2-luciferase transgene, with the luciferase gene flanked by the upstream and downstream portions of the ATXN2 gene. Here we describe a 5-7 dose quantitative high thoroughput screen (qHTS) for compounds lowering ATXN2 expression. We screened the NIH Molecular Libraries Small Molecule Repository (MLSMR) and NCGC's mechanistically annotated (MIPE) and drug repurposing (NPC) collections of compounds for lowering expression of an ATXN2-luciferase reporter in HEK-293 cells. The assay is a multiplexed cell viability assay to ensure target reduction in the absence of cytotoxicity. Secondary qHTS assays included a CMV-luciferase reporter expressed in HEK-293 cells as well as a biochemical assay using recombinant luciferase to detect inhibitors of the reporter enzyme. Compounds that inhibit ATXN2 expression but is not cytotoxic were selected for confirmatory and secondary screens.
PROTOCOL TABLE (as described by Inglese J, Shamu CE and Guy RK. 2007)
SEQUENCE No. (e.g., 1, 2, 3, etc.); […] (e.g., Cells, Incubation, Reagent, etc.); VALUE; DESCRIPTION.
1; Cells; 4 uL; white, solid bottom, 1536-well Greiner assay plate.
2; Incubation; 2 hr; 37 degree C in 5% humidified CO2.
3; Compounds; 23 nL; Kalypsis pintool (Wako USA) equipped with a 1536-well pin head.
4; Incubation; 24 hr; 37 degree C in 5% humidified CO2.
5; Reagent; 1 uL; Gly-Phe-7-Amino-4-trifluoromethylcoumarin.
6; Incubation; 30 min; 37 degree C in 5% humidified CO2.
7; Detection; Fluorescence; ViewLux plate reader (PerkinElmer).
8; Reagent; 3 uL; SteadyGlo luciferase solution (Promega).
9; Incubation; 5 min; room temperature.
10; Detection; Luminescence; ViewLux plate reader (PerkinElmer).
NOTES (numbers refer to Sequence numbers above)
1. S2 cells expressing ATXN2-luciferase reporter were suspended in phenol-red free DMEM and dispensed in assay plates using a Multidrop Combi dispenser (Thermo Fisher Scientific).
2. Assay plates were incubated. Evaporation was prevented by covering assay plates with metal lids containing holes to allow gas diffusion.
3. Compounds were added in a dose response manner with the final concentrations of 57, 11.4, 2.28, 0.46, 0.091, 0.018, 0.0037 uM. Vehicle-only plates, with DMSO being pin-transferred to columns 5-48, were inserted uniformly at the beginning and the end of each library to monitor and record any shifts in assay performance.
5. 125 uM Gly-Phe-7-Amino-4-trifluoromethylcoumarin (MP Biomedicals) working concentration was used at a final concentration of 25 uM.
7. To assess cell viability; the assay plates were read using the ViewLux high-throughput CCD imager (PerkinElmer), wherein single end-point fluorescence measurement was acquired (excitation 405/10; emission 540/25 nm).
8. Detection reagent SteadyGlo Luciferase (Promega) was added to the assay plate.
10. Luminescence is then measured on the ViewLux imager equipped with a clear emission filter using a 2 sec exposure. All screening operations were performed on a fully integrated robotic system (Kalypsys) containing one RX-130 and two RX-90 anthropomorphic robotic arms (Staubli).
[…]
Potency means the concentration at half of the fitted maximal effect.

Compound | Potency
CC(=O)NC(=O)NC(C)Cc1ccccc1 (stereo not given) | inactive
O=C(N/N=C/c1ccc([N+](=O)[O-])o1)c1cc([N+](=O)[O-])cc([N+](=O)[O-])c1O | inactive
O=P(OC1=CCCCC1)(c1ccccc1)c1ccccc1 | inactive
CCOC(=O)[C@]12Cc3cc(OC)ccc3[C@H]1N(C(C)C)C(=O)c1ccccc12 | 17.8 µM (active)
O=C1NC(=O)N(CCc2ccc(F)cc2)C(=O)/C1=C/C=C/c1ccccc1 | 10 µM (active)
O=C(O)COc1ccccc1/C=C1\C(=O)NC(=O)N(CCC2=CCCCC2)C1=O | inactive
CC(C)=C[C@@H]1[C@@H](C(=O)OCc2coc(Cc3ccccc3)c2)C1(C)C | inactive
COC(=O)C1=C(c2ccc(OCc3ccccc3)cc2)C[C@@H]2CC[C@H]1N2C(=O)NCc1ccc(Cl)cc1 | inactive
Oc1ccc2c3c1OC1[C@H](O)CC[C@@]4(O)[C@@H](C2)N(CC2CC2)CC[C@]314 (stereo not given in full) | inactive
CCOC(=O)[C@]12Cc3ccccc3[C@H]1N(C1CCCCC1)C(=O)c1cc(OC)ccc12 | 7.94 µM (active)
O=C(NCC1=C(c2ccc3ccccc3c2)C[C@@H]2CC[C@H]1N2Cc1ccco1)c1cccs1 | inactive
CCCn1c(C(=O)c2ccccc2OC)nc2ccccc21 | inactive
CC(Cc1ccccc1)NCCC(c1ccccc1)c1ccccc1 (stereo not given) | 28.2 µM (active)
COC(=O)CN(CCCl)P1(=O)OCCCN1CCCl (stereo not given) | inactive
COC1C(O)C(C)OC(OC2CCC3(C=O)C(CCC4C3CCC3(C)C(C5=CC(=O)OC5)CCC43O)C2)C1O (stereo not given) | inactive
O=c1[nH]c2ccccc2n1C1CCN(C(c2ccccc2)c2nnnn2Cc2ccccc2)CC1 (stereo not given) | 25.1 µM (active)
Cc1ncsc1CCCl | inactive
C[C@]12CCC3C(CC[C@H]4C[C@@H](O)CC[C@]34C)C1CC[C@@H]2O (stereo not given in full) | inactive
CSCCC(c1nnnn1C(C)(C)C)N1CCC(n2c(=O)[nH]c3ccccc32)CC1 (stereo not given) | inactive
CC(Cc1ccccc1)NC=O (stereo not given) | inactive

Compound | Potency
O=S(=O)(O)C(F)(F)C(F)(F)C(F)(F)C(F)(F)F | inactive
CC1N=C(N)OC1c1ccccc1 (stereo not given) | inactive
COC(=O)C1=C(c2ccc(OCc3ccccc3)cc2)C[C@@H]2CC[C@H]1N2C(=O)NCc1cccc(F)c1 | inactive
S=C(NCCc1ccccc1)N1Cc2cc(N3CCOCC3)ccc2-n2nncc2C1 | inactive
CC1=C(C(=O)O)N2C(=O)[C@@H](N)[C@H]2SC1 | inactive
CC[N+]1(CCOC(=O)C(O)(c2ccccc2)c2ccccc2)CCCCC1 | inactive
CO[C@]12CC[C@@]3(C[C@@H]1[C@](C)(O)C(C)(C)C)[C@@H]1Cc4ccc(O)c5c4[C@@]3(CCN1CC1CC1)[C@H]2O5 | 35.5 µM (active)
O=C(NC1CCCCC1)N1Cc2cc(N3CCCCC3)ccc2-n2nncc2C1 | inactive
Cc1cccc(Cn2cccc(C(=O)Nc3ccc4c(c3)OCCO4)c2=O)c1 | inactive
O=c1[nH]c2ccccc2n1C1CCN(C(c2ccnc3ccccc23)c2nnnn2Cc2ccccc2)CC1 (stereo not given) | inactive
CCCOC(=O)c1cncn1C(C)c1ccccc1 (stereo not given) | inactive
O=C1NC(=O)N(c2ccc(F)cc2)C(=O)/C1=C/c1ccc2c(c1)CCCN2Cc1ccccc1 | inactive
CC(=Cc1csc(C)n1)[C@@H]1C[C@H]2O[C@]2(C)CCC[C@H](C)[C@@H](O)[C@@H](C)C(=O)C(C)(C)[C@@H](O)CC(=O)O1 | inactive
CCC(C)(O)C(=O)OC1C(=O)OC2CC3C(C)=CC(=O)C(O)C3(C)C3C4(O)OCC23C1C(C)C4O (stereo not given) | 0.168 µM (active)
NCCc1ccc(S(=O)(=O)F)cc1 | inactive
C[C@]12CC[C@H](O)C[C@H]1CC[C@@H]1C2CC[C@]2(C)[C@@H](C3=CC(=O)OC3)[C@@H](O)C[C@]12O (stereo not given in full) | 2 µM (active)
CCCCC1C(=O)NC(=O)N(C2CCCCC2)C1=O (stereo not given) | inactive
COc1cccc(C(c2nnnn2-c2ccc3c(c2)OCCO3)N2CCC3(CC2)C(=O)NCN3c2ccccc2)c1OC (stereo not given) | inactive
COc1cc(C(=O)N2Cc3ccc(Br)cc3-n3nncc3C2)cc(OC)c1OC | inactive
CNC(=S)N/N=C1\C2CN3CCN(C2)CC1(c1ccccc1)C3 | inactive

From PubChem BioAssay AID1745845 (National Center for Advancing Translational Sciences (NCATS), 2022)
